Laboratory results taken from the supplement of paper PMC10849652.
The full data set covers some 8,800 targets. This sample favours those with a hit. About 0.5% of all pairs of compound and target were hits.

Key:
Assay in all cases: log2 fold change, soluble protein after heating vs DMSO (PISA); higher = thermal stabilisation; K562 lysate, 10 uM; active = over 0.2 and 3.5 SD of the protein, either way, in both replicates (recomputed)
[1] = compound: Cc1cn(-c2cc(NC(=O)c3ccc(C)c(Nc4nccc(-c5cccnc5)n4)c3)cc(C(F)(F)F)c2)cn1 [nilotinib]
Method in brief: (§1)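 Pellets of K562 cells were dounce-homogenised in PBS pH 7.4 with 1 mM MgCl2, and the crude extract was held at 1 mg/mL protein for a 30 min treatment with 10 μM compound. Aliquots were heated for 3 min over 48°C-58°C and pooled before NP-40 was added to 0.5% at 4°C. The supernatant from 21,000xg for 90 min was quantified by TMTpro 16plex LC-MS/MS with channel sums equalised. Values are reported from duplicates as log-two fold change in thermal stability relative to solvent controls.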

[2] = compound: Cc1nc(Nc2n[nH]c3c2CN(C(=O)N[C@H](CN(C)C)c2ccccc2)C3(C)C)c2sccc2n1
Method in brief: as §1

[3] = compound: Cc1nc(Nc2ncc(C(=O)Nc3c(C)cccc3Cl)s2)cc(N2CCN(CCO)CC2)n1 [dasatinib]
Method in brief: as §1

[4] = compound: Cc1ncc(-c2ccnc(Nc3ccc(S(C)(=O)=O)cc3)n2)n1C(C)C
Method in brief: as §1

[5] = compound: Cn1cc(-c2ccc3c(c2)CCN3C(=O)Cc2cccc(C(F)(F)F)c2)c2c(N)ncnc21
Method in brief: as §1

[6] = compound: Cn1cc(CNCC2CCN(c3ncc(C(=O)NO)cn3)CC2)c2ccccc21 [quisinostat]
Method in brief: as §1

[7] = compound: Cn1cncc1[C@@](N)(c1ccc(Cl)cc1)c1ccc2c(c1)c(-c1cccc(Cl)c1)cc(=O)n2C [tipifarnib]
Method in brief: as §1

[8] = compound: NC(=O)Nc1cc(-c2cccc(F)c2)sc1C(=O)N[C@H]1CCCNC1
Method in brief: as §1

[9] = compound: NC1(c2ccc(-c3nc4ccn5c(=O)[nH]nc5c4cc3-c3ccccc3)cc2)CCC1
Method in brief: as §1

[10] = compound: O=C(CCCCCCC(=O)Nc1ccccc1)NO [vorinostat]
Method in brief: as §1

[11] = compound: O=C(O)c1ccc2c(c1)nc(Nc1cccc(Cl)c1)c1ccncc12 [silmitasertib]
Method in brief: as §1

[12] = compound: O=C1NC(=O)C(c2cnc3ccccn23)=C1c1cn2c3c(cc(F)cc13)CN(C(=O)N1CCCCC1)CC2
Method in brief: as §1

[13] = compound: c1cn2cc(-c3ccc4cn[nH]c4c3)nc(Nc3ccc(N4CCOCC4)cc3)c2n1 [entospletinib]
Method in brief: as §1

[14] = compound: NCC(=O)Nc1ccc(-n2nc(C(F)(F)F)cc2-c2ccc3c(ccc4ccccc43)c2)cc1
Method in brief: as §1

Measured: log2 fold change

MRC2 (UniProt Q9UBG0)
UniProt Q9UBG0, sequence (Q9UBG0 whole entry, looked up): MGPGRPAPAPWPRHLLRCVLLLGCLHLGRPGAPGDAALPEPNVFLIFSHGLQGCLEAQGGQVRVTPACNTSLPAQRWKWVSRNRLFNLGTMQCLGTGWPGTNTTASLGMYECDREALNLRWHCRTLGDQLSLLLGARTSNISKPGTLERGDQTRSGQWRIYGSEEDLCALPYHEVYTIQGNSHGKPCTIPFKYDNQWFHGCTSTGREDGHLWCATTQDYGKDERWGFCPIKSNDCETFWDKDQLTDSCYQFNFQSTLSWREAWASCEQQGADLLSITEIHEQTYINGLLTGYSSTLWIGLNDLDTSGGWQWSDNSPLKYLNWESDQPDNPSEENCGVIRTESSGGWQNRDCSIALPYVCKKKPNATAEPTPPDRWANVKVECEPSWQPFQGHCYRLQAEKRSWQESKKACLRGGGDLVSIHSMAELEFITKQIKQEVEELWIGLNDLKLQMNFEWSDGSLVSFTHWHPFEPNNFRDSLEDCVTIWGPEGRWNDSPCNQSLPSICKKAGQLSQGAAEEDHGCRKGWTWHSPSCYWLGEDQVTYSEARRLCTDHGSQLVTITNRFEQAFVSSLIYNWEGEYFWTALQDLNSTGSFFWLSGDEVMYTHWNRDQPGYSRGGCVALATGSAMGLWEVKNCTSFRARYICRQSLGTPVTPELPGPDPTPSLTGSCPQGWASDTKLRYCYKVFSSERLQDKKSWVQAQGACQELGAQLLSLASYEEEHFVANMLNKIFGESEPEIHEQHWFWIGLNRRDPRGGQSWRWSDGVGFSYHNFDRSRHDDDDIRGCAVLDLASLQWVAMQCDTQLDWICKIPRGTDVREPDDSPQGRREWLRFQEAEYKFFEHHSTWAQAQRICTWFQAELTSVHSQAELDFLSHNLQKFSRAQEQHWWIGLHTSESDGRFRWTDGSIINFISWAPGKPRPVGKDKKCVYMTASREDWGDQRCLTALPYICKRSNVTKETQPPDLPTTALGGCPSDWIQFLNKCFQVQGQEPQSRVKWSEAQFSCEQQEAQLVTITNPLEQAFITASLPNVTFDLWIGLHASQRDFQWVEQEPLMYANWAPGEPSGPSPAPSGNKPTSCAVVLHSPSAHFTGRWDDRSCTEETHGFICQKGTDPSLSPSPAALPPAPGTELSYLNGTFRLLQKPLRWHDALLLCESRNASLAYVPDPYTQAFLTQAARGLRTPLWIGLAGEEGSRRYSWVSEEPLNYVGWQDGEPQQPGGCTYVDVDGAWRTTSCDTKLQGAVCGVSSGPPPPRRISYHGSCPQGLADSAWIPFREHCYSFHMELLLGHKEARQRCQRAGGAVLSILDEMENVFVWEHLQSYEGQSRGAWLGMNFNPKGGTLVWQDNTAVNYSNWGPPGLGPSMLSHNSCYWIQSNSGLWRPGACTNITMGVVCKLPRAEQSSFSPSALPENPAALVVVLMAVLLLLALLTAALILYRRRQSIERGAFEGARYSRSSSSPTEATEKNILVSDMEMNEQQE
inactive: [1] -0.001 | [2] -0.055 | [3] -0.201 | [4] 0.26 | [5] 0.073 | [6] -0.056 | [7] 0.083 | [8] 0.144 | [9] 0.068 | [10] 0.346 | [11] -0.051 | [12] -0.171 | [13] -0.055

MAP3K4 isoform 2 (UniProt Q9Y6R4)
UniProt Q9Y6R4, sequence (Q9Y6R4 whole entry, looked up): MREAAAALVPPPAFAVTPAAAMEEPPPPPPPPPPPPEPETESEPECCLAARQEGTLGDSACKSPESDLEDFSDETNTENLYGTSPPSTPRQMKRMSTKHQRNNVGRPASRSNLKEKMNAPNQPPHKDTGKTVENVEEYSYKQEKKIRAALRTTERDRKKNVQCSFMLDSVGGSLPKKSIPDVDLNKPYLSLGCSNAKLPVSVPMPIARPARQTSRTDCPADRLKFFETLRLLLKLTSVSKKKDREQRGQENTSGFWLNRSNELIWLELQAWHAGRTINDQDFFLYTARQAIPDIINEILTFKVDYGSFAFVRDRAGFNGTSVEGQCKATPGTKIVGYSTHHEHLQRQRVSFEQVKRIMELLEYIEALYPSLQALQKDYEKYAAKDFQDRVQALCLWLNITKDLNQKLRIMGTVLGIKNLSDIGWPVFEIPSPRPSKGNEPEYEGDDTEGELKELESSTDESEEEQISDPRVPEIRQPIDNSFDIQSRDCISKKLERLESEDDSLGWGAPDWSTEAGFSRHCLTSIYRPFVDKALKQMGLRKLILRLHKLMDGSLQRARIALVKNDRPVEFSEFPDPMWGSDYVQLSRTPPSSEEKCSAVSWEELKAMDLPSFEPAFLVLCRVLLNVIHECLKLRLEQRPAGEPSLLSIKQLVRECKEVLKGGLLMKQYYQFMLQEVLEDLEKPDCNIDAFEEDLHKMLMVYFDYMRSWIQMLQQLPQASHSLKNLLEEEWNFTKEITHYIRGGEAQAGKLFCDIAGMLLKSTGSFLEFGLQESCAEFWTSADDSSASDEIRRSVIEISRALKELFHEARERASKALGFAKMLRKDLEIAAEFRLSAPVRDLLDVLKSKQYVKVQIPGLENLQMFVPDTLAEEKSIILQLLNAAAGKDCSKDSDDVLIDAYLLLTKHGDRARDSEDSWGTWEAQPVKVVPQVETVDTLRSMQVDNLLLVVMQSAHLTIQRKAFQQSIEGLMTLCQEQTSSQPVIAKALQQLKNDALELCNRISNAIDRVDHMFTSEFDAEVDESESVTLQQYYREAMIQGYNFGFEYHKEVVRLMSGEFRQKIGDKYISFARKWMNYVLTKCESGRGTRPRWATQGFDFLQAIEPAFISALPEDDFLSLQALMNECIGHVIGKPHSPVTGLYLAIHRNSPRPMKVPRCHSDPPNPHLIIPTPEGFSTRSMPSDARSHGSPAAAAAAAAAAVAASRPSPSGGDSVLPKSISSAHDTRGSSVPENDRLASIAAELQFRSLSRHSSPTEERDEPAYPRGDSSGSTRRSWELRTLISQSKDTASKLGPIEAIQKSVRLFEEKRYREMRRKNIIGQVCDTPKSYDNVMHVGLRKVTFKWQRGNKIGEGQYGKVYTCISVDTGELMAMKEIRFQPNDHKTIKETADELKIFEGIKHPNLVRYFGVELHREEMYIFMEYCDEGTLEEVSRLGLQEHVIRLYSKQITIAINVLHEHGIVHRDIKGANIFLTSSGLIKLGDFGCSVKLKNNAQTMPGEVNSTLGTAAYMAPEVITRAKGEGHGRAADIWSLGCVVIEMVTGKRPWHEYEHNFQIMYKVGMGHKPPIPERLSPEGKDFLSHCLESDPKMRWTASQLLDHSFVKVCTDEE
inactive: [6] 0.009 | [8] 0.112 | [12] 0.034

MBTPS1 (UniProt Q14703)
UniProt Q14703, sequence (Q14703 whole entry, looked up): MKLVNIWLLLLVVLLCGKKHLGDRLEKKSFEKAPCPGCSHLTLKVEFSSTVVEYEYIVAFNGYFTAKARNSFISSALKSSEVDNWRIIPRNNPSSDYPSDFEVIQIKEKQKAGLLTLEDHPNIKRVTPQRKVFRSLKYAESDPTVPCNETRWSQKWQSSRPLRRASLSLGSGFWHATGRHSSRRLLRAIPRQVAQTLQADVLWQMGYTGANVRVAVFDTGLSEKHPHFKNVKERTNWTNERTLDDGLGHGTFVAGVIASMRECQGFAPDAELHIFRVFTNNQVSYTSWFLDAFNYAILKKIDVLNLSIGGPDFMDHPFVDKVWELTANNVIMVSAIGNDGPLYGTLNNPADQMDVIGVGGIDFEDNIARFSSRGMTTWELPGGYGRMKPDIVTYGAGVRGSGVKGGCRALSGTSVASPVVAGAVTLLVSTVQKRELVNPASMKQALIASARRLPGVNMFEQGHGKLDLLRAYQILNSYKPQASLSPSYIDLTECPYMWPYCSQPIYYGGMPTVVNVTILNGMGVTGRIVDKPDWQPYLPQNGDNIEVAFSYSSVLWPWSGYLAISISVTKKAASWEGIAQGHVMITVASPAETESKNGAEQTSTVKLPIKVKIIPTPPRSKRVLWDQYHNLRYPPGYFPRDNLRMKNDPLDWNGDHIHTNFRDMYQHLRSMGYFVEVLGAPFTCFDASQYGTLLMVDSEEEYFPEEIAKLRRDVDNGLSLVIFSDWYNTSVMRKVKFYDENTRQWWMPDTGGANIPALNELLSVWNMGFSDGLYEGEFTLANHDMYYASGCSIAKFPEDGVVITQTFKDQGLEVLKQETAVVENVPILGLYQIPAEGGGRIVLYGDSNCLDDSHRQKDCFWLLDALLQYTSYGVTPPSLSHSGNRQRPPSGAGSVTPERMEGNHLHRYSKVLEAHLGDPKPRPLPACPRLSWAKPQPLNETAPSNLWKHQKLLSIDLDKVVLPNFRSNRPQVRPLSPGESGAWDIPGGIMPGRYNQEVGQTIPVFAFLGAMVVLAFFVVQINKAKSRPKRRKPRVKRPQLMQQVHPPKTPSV
inactive: [3] 0.106 | [5] -0.101 | [6] -0.053 | [8] 0.026 | [9] -0.045 | [14] 0.17 | [10] 0.116 | [11] -0.023 | [12] -0.044 | [13] 0.094
